Sampled rows, rich in hits. Any-hit rate of the full collection: about 8.2%.
KB-3-1 tox: kills parental KB-3-1 adenocarcinoma cells. actives 1.4% (n = 400,000). AID 1347075. Potency, µM (highest dose often 46.1 µM), actives largely listed as cytotoxic. KB-3-1 viability, CellTiter-Glo ATP luminescence, 72 h; note: % is set by controls: 0 for no effect and ±100 for the full control effect; nearly all actives have a fitted effect of over 60% in size
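Cytotoxicity measured as CellTiter-Glo luminescence after 72 h at 37 C. Compound titrations were pinned onto drug-naive KB-3-1 parental adenocarcinoma cells grown in DMEM with 10% FBS, and normalized data fitted to concentration-response curves.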
MCF10A rerep: inducers of DNA re-replication in MCF 10A breast cells | actives 2.9% (n = 350,000) | AID 624296 | Potency, µM (top dose mostly 46.1 µM), without a hit: top-dose activity, positive = re-replication, most hits filed as activators | MCF 10A DNA re-replication, Hoechst nuclear intensity, 48 h; note: % of control where 0% means no effect; nearly all actives have a fitted effect of over 50% in size
ELG1 DNA repair: blocks ELG1-dependent DNA repair in HEK293T cells; HEK293T ELG1-luciferase reporter, luminescence, 16 h; DNA damage induced by 5-fluorouridine; Potency, µM (doses to about 46.1 µM), inactives show top-dose activity change, negative = inhibition, most hits filed as inhibitors; actives 2.3% (n = 330,000); AID 504467; note: % is set by controls: 0 for no effect and ±100 for the full control effect; nearly all actives have a fitted effect of over 55% in size
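5-Fluorouridine DNA damage + compound/DMSO, 2,000 cells/well, 16 h, 37 °C/5% CO2. ONE-Glo, 30 min RT, luminescence. Readout = decrease in reporter signal.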
KB-V1 MDR tox: kills drug-selected multidrug resistant KB-V1 cells; AID 1347076; Potency, µM (highest dose often 46.1 µM), hits mostly cytotoxic; KB-V1 MDR cells viability, CellTiter-Glo, 72 h; actives 3.4% (n = 400,000); note: % is set by controls: 0 for no effect and ±100 for the full control effect; nearly all actives have a fitted effect of over 60% in size
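Cells of the MDR subline KB-V1 are plated, dosed with compound at multiple concentrations, and incubated 72 h at 37 degrees C; CellTiter-Glo is then added and luminescence read after 10 min.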
SW480 rereplic: inducers of DNA re-replication in SW480 colon cancer cells | SW480 DNA re-replication, Hoechst DNA content imaging, 48 h | Potency, µM (titrated, usually from 46.1 µM), without a hit: top-dose re-replication activation, actives largely listed as activators | actives 1.8% (n = 340,000) | AID 624297; note: % of control where 0% means no effect; nearly all actives have a fitted effect of over 55% in size
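Treated cells incubate 48 hr (37 C, 5% CO2), are stained 40 min with Hoechst, and nuclear fluorescence is enumerated; a rise in nuclei with high DNA signal marks re-replication.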
An asterisk follows results filed as active; i = inactive; ? = inconclusive; / = no result given; [ ] = dose if it differs, or a comment. Calls come from the whole dose curve; as a rule, active = well fitted curve in the direction sought with a large enough effect; inconclusive = small, poorly fitted or top-dose-only effect, or another doubt; inactive = no such curve, though single readings can be large; an effect the other way counts as inactive or inconclusive. Potency is the fitted concentration of half-maximal effect.

SMILES | KB-3-1 tox | MCF10A rerep | ELG1 DNA repair | KB-V1 MDR tox | SW480 rereplic
COc1ccccc1NC(=O)C1=C(C)N(c2ccccc2)C(=S)NC1c1cccc(C(F)(F)F)c1 (stereo unspecified) | ? | 16% | ? | 8.2µM* | 25%
N#C/C(C(=O)NCc1ccccc1)=C1/N=C(NC(=O)c2ccco2)c2ccccc21 | i | 9% | 1% | i | 3%
O=C(NCCCN1CCN(c2ccc(F)cc2)CC1)c1cnn(-c2ccc(F)cc2)c1-n1cccc1 | ? | / | / | 18µM* | /
Cc1nnsc1C(=O)Nc1ccc(S(=O)(=O)N2CCC(C)CC2)cc1 | i | 18% | 7.3µM* | i | 4%
Fc1ccc(C(c2nnnn2C2CCCCC2)N2CCCC2)cc1 (stereo unspecified) | i | 2% | 12% | ? | -7%
CC(C)Oc1ccc(F)cc1-c1cc(C(=O)Nc2ccc(C(C)(C)C)cc2)[nH]n1 | i | / | / | i | /
COc1ccccc1CNC(=O)c1cccn1-c1nnc(N2CCCCC2)s1 | i | / | / | i | /
Nc1oc2ccccc2c(=O)c1-c1ccc2c(c1)OCO2 | i | -11% | ? | ? | -1%
COc1cc(C(=O)c2ccc3c(c2)OCO3)cc(OC)c1OC | 4.6µM* | ? | / | 3.3µM* | 2.1µM*
Cc1cc(C)c(S(=O)(=O)Nc2ccc3c4c(cccc24)CC3)c(C)c1 | 0.73µM* | 0.37µM* | ? | 1.3µM* | ?
COc1ccc(C(=O)C2CCN(C(=O)c3ccc(C)cc3)CC2)cc1 | i | 12% | 0% | ? | 10%
COCCNC(=S)N1CCC(C(=O)c2ccc(C)cc2)CC1 | i | 12% | 1% | i | 5%
CCOC(=O)c1c(NC(=O)CSc2nncs2)sc(C)c1C | i | -1% | 15% | i | -7%
O=C(CCn1c(=O)[nH]c2ccsc2c1=O)N1CCN(c2cccc(Cl)c2)CC1 | 21µM* | ? | -4% | i | 5%
COCCn1c(SCC(=O)Nc2nc(C)c(Cl)cc2Cl)nc2ccccc21 | i | 17% | -26% | ? | -7%
O=C(Nc1ccc(Cc2ccncc2)cc1)c1ccc(S(=O)(=O)N2CCOCC2)cc1 | i | -1% | 13µM* | ? | -7%
Cc1ccc(-c2cc(Cc3ccncc3)c(=O)[nH]n2)cc1 | i | 1% | -3% | i | 0%
COCCCn1cc(CN2CC(N3CCCCC3)CS2(=O)=O)nn1 (stereo unspecified) | i | / | / | i | /
CCOc1ccc(NC(=S)Nc2cc(-c3ccccc3)[nH]n2)cc1 | i | -5% | ? | 15µM* | 4%
CC1CCN(CCc2nc3cc(NC(=O)COc4ccc(Cl)cc4)ccc3n2C)CC1 | ? | 16µM* | -5% | i | 18µM*
CC(CCC(C)[n+]1cccc(Br)c1)[n+]1cccc(Br)c1 (stereo unspecified) | ? | / | / | i | /
CCCN(CC1CC1)c1cc2c(c3c1ccn3C)C1CCC2O1 (stereo unspecified) | i | / | / | i | /
COc1ccc(C(=O)Nc2sc3c(c2C(=O)O)CC(C)(C)OC3)cc1 | ? | 3% | -11% | ? | -4%
C(#CCN1CCCC1)CC(c1ccccc1)c1ccccc1 | i | 13µM* | 6% | ? | 4%
c1ccc(Nc2nc(N3CCCCC3)nc(N3CCNCC3)n2)cc1 | i | -2% | 3% | 21µM* | -3%
O=S(=O)(Nc1cc2nc3ccccc3nc2n1Cc1ccccc1)c1ccc(Cl)cc1 | i | 7.3µM* | ? | i | 10µM*

Assay outcomes deposited in PubChem BioAssay by National Center for Advancing Translational Sciences (NCATS).
